In all, about 69,000 compounds went through this assay and about 8,600 (12%) showed an effect of 50% or more. This excerpt belongs to a sample that is enriched for strong results.

The subject of the assay is Plasmodium berghei. The assay can be described thus: Screen against P. berghei liver stage (PbLuc), transformed with Luciferase, at 10uM. Format: functional, HepG2. The settings on record: tested at 10 uM.
In the case of `Cc1noc(-c2ccc(N3CCCC(C(=O)N4CCSCC4)C3)nc2)n1` (stereo not given), the INHIBITION stood at 28.8%.

Turning to `O=C(NC1CCC1)[C@H]1C[C@H]2CN(S(=O)(=O)c3ccccc3)C[C@@H]1O2`, the INHIBITION is 51.2%.

On to `CCOC(=O)CN(C)C1CCc2ccccc21` (stereo not given), for which the INHIBITION is 34.7%.

For `COc1ccccc1-c1noc(CNc2ccc(F)cc2OCCO)n1`, the INHIBITION was determined as 13.7%.

On to `Cn1cnnc1S(=O)(=O)Cc1cc(Cl)c2c(c1)OCO2`, for which the INHIBITION is listed as 68.4%.

On to `CN1CCc2ncc(CNC(=O)c3cccn3C)n2CC1`, for which the INHIBITION worked out at 20.9%.

Regarding `COc1ccc(C(=O)Nc2c(C)nn(C(C)C)c2C)cc1`, the INHIBITION is on record as 10%.

With `O=C(Cn1cc(I)cn1)Nc1cccnc1`, the INHIBITION is reported as 4.74%.

Regarding `COc1ccc(OC)c(CNc2nnc(C(C)(C)C)o2)c1`, the INHIBITION is reported as -10.9%.

Turning to `O=C(NCC1CC1)C12CC(CN1Cc1nccs1)C2`, the INHIBITION stood at 82.2%.

In the case of `CC(=O)N1CCCC1c1ccc(C(=O)N2CCOCC2)s1` (stereo not given), the INHIBITION turned out to be 21.7%.

With `Cc1ccc(NC2(C(=O)NCc3c(C)n[nH]c3C)CCCC2)cc1`, the INHIBITION turned out to be 11.6%.

In the case of `NC(=O)C1CCN(C(=O)c2cc(S(=O)(=O)N3CCCCC3)cs2)CC1`, the INHIBITION turned out to be 56.3%.

For the compound `CC(C)N1CC[C@H](c2nc3ccc(C(F)(F)F)cc3[nH]2)C1`, the INHIBITION is reported as 30.3%.

Consider `COC(=O)C(C)(C)NC(=O)c1cnc(Cc2ccc(F)cc2)s1`, for which the INHIBITION turned out to be 92.8%.

For the compound `CCN1CCOC(CNCc2c(Cl)nc3ccccn23)C1` (stereo not given), the INHIBITION came out at -13.6%.

For `Cc1occc(=O)c1OCc1noc(C(=O)NC(C)C)n1`, the INHIBITION was 42.8%.

With `Cc1cc(NC(=O)C2CCN(c3nnc(C)c(C)c3C#N)CC2)no1`, the INHIBITION is given as 19.4%.

For the compound `CCc1nc(NCCc2nc(C)c(C)s2)c2cnn(C)c2n1`, the INHIBITION is recorded as 27.6%.

As to `Cn1c(C2CCCCN2C(=O)CN2CCCC2=O)nc2ccccc21` (stereo not given), the INHIBITION was 61.5%.

On to `CSC1(CNC(=O)N(C)Cc2ccc(Cl)s2)CCOCC1`, for which the INHIBITION was 19.1%.

As for `Cc1cnn(CCNCC(=O)Nc2ccc(Br)cn2)c1`, the INHIBITION is reported as -37.7%.

Consider `CCCc1nc(CN2CCOC(CNc3cccnn3)C2)cs1` (stereo not given), for which the INHIBITION is listed as 58.9%.

As for `CCC(C(=O)N1CCN(S(=O)(=O)N2CCCC2)CC1)n1cccn1` (stereo not given), the INHIBITION turned out to be 13%.

With `CN1C(=O)C2(NC(=O)c3ccccc3O2)c2ccccc21` (stereo not given), the INHIBITION worked out at 34%.

Consider `O=c1ccc(-c2cccs2)nn1CN1CCN(C2CCS(=O)(=O)C2)CC1` (stereo not given), for which the INHIBITION was -4.52%.

For the compound `NC(=O)C1CCN(C(=O)CCCc2nnc(-c3ccccc3)o2)CC1`, the INHIBITION is reported as 33.7%.

For the compound `CCOc1ncnc2c1CCN(Cc1cccs1)CC2`, the INHIBITION is listed as 36.2%.

As to `Cc1nc(N(C)C)ncc1C(=O)N[C@@H]1CCc2ccccc21`, the INHIBITION is on record as 27.4%.

Regarding `Cc1nc(C)c(C(=O)N2CCCC2(C)C(=O)NC2CCCC2)o1` (stereo not given), the INHIBITION is 46.2%.

Turning to `O=C(COCC1CC1)N1CCSCC1`, the INHIBITION is 64.9%.

For `CN1C[C@H](c2ccccc2)[C@H]2CN(C(=O)Cc3ccc(O)cc3)CC[C@H]21`, the INHIBITION stood at 27.35%.

Consider `Cc1ccc(Cl)c(NC(=O)c2cccc(CN3CC[C@H](O)C3)c2)c1`, for which the INHIBITION is listed as 43.9%.

As for `COCCn1cc(NC(=O)NC(C)CCc2ccccc2)ccc1=O` (stereo not given), the INHIBITION turned out to be 28.7%.

With `Cc1ccccc1CNC(=O)Cn1ncc2c1c(C)nn2C`, the INHIBITION is 21.7%.

Turning to `Cc1cc(-c2cncnc2)nc(C2CCCN2S(C)(=O)=O)n1` (stereo not given), the INHIBITION turned out to be 31.3%.

Regarding `CN(Cc1ccncc1)C1COC2(CCN(Cc3ccco3)CC2)C1` (stereo not given), the INHIBITION was found to be 59%.

For `Cc1csc2ncc(-c3ccnc(N4CCCN(C)CC4)n3)c(=O)n12`, the INHIBITION is on record as 26.3%.

For `CC1CN(C(=O)Nc2cccc(CN3CCOC3=O)c2)CCO1` (stereo not given), the INHIBITION is recorded as -43.9%.

As to `Cc1cccn2cc(CN3CCC(N4CCN(C)C4=O)CC3)nc12`, the INHIBITION was found to be -1.85%.

With `COc1ccc(CC(=O)NCCNS(=O)(=O)c2ccc(C)cc2)cc1`, the INHIBITION was -57.5%.

For `CCN(CCC(=O)OC)S(=O)(=O)c1cnc2c(c1)c(C)nn2C`, the INHIBITION was 35.1%.

With `CN(C)C(=O)c1ccc(-c2cscn2)cc1`, the INHIBITION was determined as 14.6%.

As for `O=C(c1cccc(CNCC=Cc2ccccc2)c1)N1CCCC1`, the INHIBITION is 58.5%.

As for `O=C(CN1CC(c2ccccc2)CC1=O)NCc1cc2n(n1)CCNC2` (stereo not given), the INHIBITION turned out to be 17.3%.

For the compound `CC(c1nccs1)n1cc(-c2cc(CN3CCCCC3)cs2)nn1` (stereo not given), the INHIBITION is reported as 21.5%.

For `CCn1c(CN(C)C)nnc1C1CCN(Cc2cccc(F)c2F)CC1`, the INHIBITION is reported as 25%.

With `CC(=O)N1CCCC1c1nc(CN(C)C(=O)C(C)C)cc(N(C)C)n1` (stereo not given), the INHIBITION came to 23.9%.

On to `COc1ccc(CC2(C(=O)O)CCN(c3nc(C)ncc3C)CC2)cc1`, for which the INHIBITION was -1.25%.

With `O=C(c1ccc(=O)[nH]n1)N1CCCC(O)(CN2CCC(F)(F)CC2)CC1` (stereo not given), the INHIBITION came to -18.8%.

With `O=C1CN(Cc2cc(O)c3cccc(F)c3n2)CCN1C1CCCC1`, the INHIBITION is recorded as 37.7%.

On to `CCCOC(=O)N1CCCn2nc(C(=O)Nc3ccccc3)cc2C1`, for which the INHIBITION came to -34.4%.

For `O=C(O)c1ccnc(-c2ccnc(N3CCC(F)(F)CC3)n2)c1`, the INHIBITION was 30.3%.

On to `CCCc1noc(CCC(=O)N2CCCC(c3ccn[nH]3)C2)n1` (stereo not given), for which the INHIBITION is 16.8%.

As to `Cn1cc(CN2CC[C@@H]3[C@@H]2CCN3Cc2ccc3c(c2)OCO3)cn1`, the INHIBITION is recorded as 60.5%.

Turning to `Cc1nn(C(C)C)c(C)c1NC(=O)c1cccnc1`, the INHIBITION is reported as 7.18%.

Turning to `CC(C)CCn1c(=O)[nH]c2cn(-c3ccc(F)cc3)c(=O)n21`, the INHIBITION was -15%.

As to `COCCC(=O)N1CC[C@H]2O[C@@H](C)C[C@H]2C1`, the INHIBITION stood at 64.9%.

Turning to `CCc1ccsc1C(=O)N1CCCN(Cc2cnn(CC)c2)CC1`, the INHIBITION is reported as 58.5%.

Consider `CCn1cc(CN2CCCN(C(=O)C3(C#N)CCCCC3)CC2)cn1`, for which the INHIBITION is 45.2%.

In the case of `O=C(c1cscn1)N1CCC2(CCCN(CCOc3ccccc3)C2)C1` (stereo not given), the INHIBITION is -31.9%.

For `COCC(C)NC(=O)N1CCN(S(C)(=O)=O)CC1` (stereo not given), the INHIBITION worked out at 5.91%.

For the compound `COCCOc1cccc(CNC(=O)CN2CCN(C)CC2C)c1` (stereo not given), the INHIBITION is 17.883%.

Consider `Cc1ccc(CN2CCC3(CC2)CN(c2cnn(C)c2)C(=O)CO3)o1`, for which the INHIBITION is on record as -2.17%.

On to `COc1cccc(COCC(=O)N2CCCN(CC(N)=O)CC2)c1`, for which the INHIBITION was determined as -101%.

In the case of `Cc1noc(C)c1-c1nc(C2CCCNC2)ccc1CO` (stereo not given), the INHIBITION was -15.3%.

`O=C([C@@H]1C[C@@H]2CCN(c3cccc(F)c3)C[C@H]2O1)N1CCCC1`: the INHIBITION was found to be 42.1%.

`CC(C)(CN)NS(=O)(=O)c1cccc(F)c1F`: the INHIBITION worked out at 19%.

Consider `CN(C)CC(=O)N1CCc2ncnc(-c3ccsc3)c2CC1`, for which the INHIBITION amounted to 70.4%.

`Cc1ccc(C2COCCN2C(=O)c2ccsc2)o1` (stereo not given): the INHIBITION stood at 3.77%.

The values are drawn from ChEMBL document CHEMBL4513216, “Probing the Open Global Health Chemical Diversity Library for Multistage-Active Starting Points for Next-Generation Antimalarials” (ACS Infect Dis, 2020).
